# Test results as given in PubChem BioAssay (Tox21).
# Records with an inconclusive call do not appear. A call without a number means that no potency is given here. The source made the active and inactive calls. The call rests on the fitted dose curve; in most records, active means well fitted cell-killing curve with a large enough effect in the repeat runs; inconclusive means weak or mixed curves; inactive means flat fitted curve, though single readings scatter.
# Assay: qHTS assay to identify small molecule antagonists of the TGF-beta/Smad signaling pathway - cell viability counter screen (AID 1346824); further: nearly all actives have a fitted effect of over 50% in size
# Settings: SBE-bla HEK293T viability, CellTiter-Glo luminescence; series mostly up to 76.8 µM
# From the text: U.S. Tox21 Program National Center for Advancing Translational Sciences [NCATS] NIH Chemical Genomics Center [NCGC] U.S. Environmental Protection Agency [EPA] National Institutes of Environmental Health Sciences [NIEHS] National Toxicology Program [NTP] U.S. Food and Drug Administration [FDA] Tox21 Assay Overview: Transforming growth factor beta (TGF-beta) superfamily consists of a large number of structurally related dimeric proteins that act as hormones or local mediators in regulating a wide range of biological functions. This superfamily includes TGF-betas themselves, the bone morphogenetic proteins (BMPs) and the activins. These ligands induce oligomerization of serine/threonine receptor kinases and phosphorylate the cytoplasmic signaling molecules of Smad protein family. CellSensor SBE-bla HEK 293T cell line (Life Technologies, Carlsbad, CA), responsive to TGF-beta was used to screen Tox21 10K compound library for identification of agonists/antagonists of the Smad signaling pathway. This cell line contains a beta-lactamase reporter gene under control of the Smad binding element (SBE) stably integrated into HEK 293T cells. Also cytotoxicity of the compounds was tested in parallel by measuring the cell viability using CellTiter-Glo assay system in the same wells.
# Tox21 Assay Protocol Summary: SBE-bla HEK 293T cells were dispensed at 4,000/well in 5 uL of assay medium into black wall/clear-bottom 1536-well plates using a Multidrop Combi (ThermoFisher Scientific, Waltham, MA) dispenser. After the assay plates were incubated at 37 C and 5% CO2 for an overnight, 23 nL of compounds dissolved in DMSO, positive controls or DMSO only was transferred to the assay plate by a Pintool station (Kalypsys, San Diego, CA). Compound transfer was followed by the addition of 1 uL of 0.25 ng/mL TGF-beta1 or assay buffer using two separate tips of Flying Reagent Dispenser (FRD, Aurora Discovery, San Diego, CA). The assay plates were incubated at 37 C and 5% CO2 for 5 hr. One uL of LiveBLAzer B/G FRET substrate (Life Technologies) was added using a Flying Reagent Dispenser (FRD, Aurora Discovery, San Diego, CA) and the plates were incubated at room temperature for 2 hr. Fluorescence intensity (405 nm excitation, 460 nm and 530 nm emissions) was measured using an Envision plate reader (PerkinElmer, Shelton, CT). For cytotoxicity read, 4 uL of CellTiter-Glo reagent (Promega Corporation, Madison, WI) was added to each well of the assay plates using FRD. After 30 min incubation at room temperature, the luminescence intensity was measured using ViewLux plate reader (PerkinElmer).
# Potency means the concentration at half of the fitted maximal effect.
Structure (SMILES),Potency,"viability change, negative = cytotoxic"
COc1c(Br)cc(Br)c(C)c1Br,inactive,–
CCOC=C(C(=O)OCC)C(=O)OCC,inactive,–
SC1CCCCC1,inactive,–
Cc1cc(C)c(O)c(C(C)(C)C)c1,inactive,–
Oc1ccc(C2(c3ccc(O)c(C4CCCCC4)c3)CCCCC2)cc1C1CCCCC1,43.6 µM (active),–
O=C(c1ccccc1)c1ccc(Cl)cc1,inactive,–
CCc1cccc(C)c1N(C(=O)C(=O)O)C(C)COC (stereo not given),inactive,–
Clc1ccc2c(Cl)ccnc2c1,inactive,–
C=C[Si](C)(C)Cl,–,9.11% [at 6.97 µM] (inactive)
C=Cc1ccc(O)c(OC)c1,inactive,–
Cc1ccc2nc(-c3ccc(N)cc3)sc2c1S(=O)(=O)O,inactive,–
CN(C)CCOc1ccc(/C(=C(/CCCl)c2ccccc2)c2ccccc2)cc1,inactive,–
CN(C/C=C/c1ccccc1)Cc1cccc2ccccc12,inactive,–
CC(=O)CC(N)=O,inactive,–
CCN(CC)c1ccc(C=O)c(O)c1,inactive,–
Oc1ccc2c(c1)CCC2,inactive,–
O=C(O)C[C@H](O)C[C@H](O)/C=C/c1c(C2CC2)nc2ccccc2c1-c1ccc(F)cc1,–,0.256% [at 15.8 µM] (inactive)
C=CC(=O)O[C@H]1C[C@@H]2CC[C@@]1(C)C2(C)C,inactive,–
CCC(O)CO (stereo not given),inactive,–
CCCCCCCCOC(=O)c1cc(O)c(O)c(O)c1,inactive,–

Structure (SMILES),Potency,"viability change, negative = cytotoxic"
Nc1c(Br)cc([N+](=O)[O-])cc1Br,inactive,–
Cn1c(=O)[nH]c2ncn(C)c2c1=O,inactive,–
CC1=CC[C@@H](C(C)(C)O)CC1,inactive,–
O=C1OC2(c3ccccc31)c1ccc(O)c(Br)c1Oc1c2ccc(O)c1Br,inactive,–
N#CCCOCCC#N,inactive,–
COc1cc([C@@H]2c3cc4c(cc3[C@@H](O[C@@H]3O[C@@H]5CO[C@@H](C)O[C@H]5[C@H](O)[C@H]3O)[C@H]3COC(=O)[C@H]23)OCO4)cc(OC)c1O,inactive,–
CCNc1nc(NC(C)(C)C)nc(OC)n1,inactive,–
Cc1ccc2n[nH]nc2c1,inactive,–
Nc1ccc2c(S(=O)(=O)O)cccc2c1S(=O)(=O)O,inactive,–
c1ccc(-c2nc3ccccc3[nH]2)cc1,inactive,–
COc1cc2ncnc(Nc3cccc(Cl)c3)c2cc1OC,–,0.414% [at 15.8 µM] (inactive)
CC(C=O)c1ccccc1 (stereo not given),inactive,–
C=C(C)CCO,inactive,–
[Cl][Dy]([Cl])[Cl],inactive,–
COCCC(=O)OC,inactive,–
C1=CCCC1,inactive,–
C=C(C)C1CCC(C)CC1O (stereo not given),inactive,–
CC(C)=CCC[C@H](C)CC=O,inactive,–
Nc1cc([N+](=O)[O-])cc(Cl)c1O,inactive,–
CCCCCCCCCCCCS(=O)(=O)Cl,–,-0.792% [at 15.8 µM] (inactive)
